Results reported in the supplement of paper PMC11634586.
Unmarked numbers belong to inactive results.

tested on: NCI-H1688; test: inhibition of cell viability relative to untreated control (fraction); higher = stronger growth inhibition, active = 0.5 or more; settings: 30 µM; 24 h
Summary of the method: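 Inhibition of cell viability appears as a fraction, based on viability relative to untreated cells. The assay used NCI-H1688 small cell lung cancer cells seeded in 96-well plates at 3 × 10^3 cells/well, treated one day later with a natural compound library (TargetMol) at 30 µM for 24 h at 37°C and 5% CO2. Absorbance at 450 nm with Cell Counting Kit-8 was recorded in triplicate.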

Row | SMILES | inhibition of cell viability
1 | Cc1c(S(=O)(=O)O)oc2c1C(=O)C(=O)c1c-2ccc2c1CCCC2(C)C [Tanshinone IIA-sulfonic sodium] | -0.0961
2 | O=c1c(O)c(-c2cc(O)c(O)c(O)c2)oc2cc(O)cc(O)c12 [Myricetin] | 0.0201
3 | Cc1cc2nc3c(=O)[nH]c(=O)nc-3n(C[C@H](O)[C@H](O)[C@H](O)CO)c2cc1C [Riboflavin] | 0.284
4 | Nc1ncnc2c1ncn2[C@@H]1O[C@H](CO)C[C@H]1O [Cordycepin] | -0.154
5 | C[N+](C)(C)CC(O)CC(=O)[O-] (racemic) [DL-Carnitine] | 0.00503
6 | C[n+]1cccc(C(=O)[O-])c1 [Trigonelline] | -0.0163
7 | C=C1CC[C@H](O)C/C1=C/C=C1\CCC[C@]2(C)[C@@H]([C@H](C)/C=C/[C@H](C)C(C)C)CC[C@@H]12 [Vitamin D2] | -0.0632
8 | C=C1C(=O)[C@]23[C@H](CC[C@@H]1[C@@H]2O)[C@]12CO[C@@]3(O)[C@H](O)[C@H]1C(C)(C)CC[C@@H]2O [Rubescensin A] | 0.984 (active)
9 | O=C(/C=C/C=C/c1ccc2c(c1)OCO2)N1CCCCC1 [Piperine] | -0.249
10 | O=c1c(-c2ccc(O[C@@H]3O[C@H](CO)[C@@H](O)[C@H](O)[C@H]3O)cc2)coc2cc(O)cc(O)c12 [Sophoricoside] | 0.495
11 | Cn1cnc2c1c(=O)[nH]c(=O)n2C [Theobromine] | 0.0986
12 | C=CC[C@@H]1/C=C(\C)C[C@H](C)C[C@H](OC)[C@H]2O[C@@](O)(C(=O)C(=O)N3CCCC[C@H]3C(=O)O[C@H](/C(C)=C/[C@@H]3CC[C@@H](O)[C@H](OC)C3)[C@H](C)[C@@H](O)CC1=O)[C@H](C)C[C@@H]2OC [Tacrolimus (FK506)] | 0.0216
13 | Nc1nc(=O)c2nc(CNc3ccc(C(=O)N[C@@H](CCC(=O)O)C(=O)O)cc3)cnc2[nH]1 [Folic acid] | -0.206
14 | Cn1c(=O)c2nc[nH]c2n(C)c1=O [Theophylline] | -0.0544
15 | COc1cc2c(cc1O)[C@@H](Cc1ccc(O)c(Oc3ccc(C[C@@H]4c5cc(OC)c(OC)cc5CCN4C)cc3)c1)N(C)CC2 [Daurisoline] | 0.977 (active)
16 | O[C@H]1[C@H]2c3cc4c(cc3CN3CCC(=C[C@@H]1O)[C@H]23)OCO4 [Lycorine chloride] | 0.931 (active)
17 | C[C@H]1O[C@@H](O[C@H]2CC[C@@]3(C)[C@@H](CC[C@]4(C)[C@@H]3C=C[C@]35OC[C@@]6(CCC(C)(C)C[C@H]63)[C@@H](O)C[C@]54C)[C@]2(C)CO)[C@H](O)[C@@H](O[C@@H]2O[C@H](CO)[C@@H](O)[C@H](O)[C@H]2O)[C@H]1O [Saikosaponin A] | 1 (active)
18 | COC(=O)CC[C@@H](C)[C@H]1CC[C@H]2[C@@H]3[C@H](O)C[C@@H]4C[C@H](O)CC[C@]4(C)[C@H]3C[C@H](O)[C@]12C [Methyl Cholate] | 0.013
19 | COc1ccc(-c2cc(=O)c3c(OC)c(OC)c(OC)c(OC)c3o2)cc1 [Tangeretin] | 0.299
20 | C[C@@H]1CCCCCCCCCCCCC(=O)C1 [Muscone] | -0.148
21 | O=C1c2ccccc2C(=O)c2c1ccc(O)c2O [Alizarin] | 0.344
22 | C[C@]12CCC(=O)C=C1CC[C@@H]1[C@@H]2C(=O)C[C@@]2(C)[C@H]1CC[C@]2(O)C(=O)CO [Cortisone] | -0.215
23 | O=C(O)[C@H]1O[C@@H](Oc2cc3oc(-c4ccc(O)cc4)cc(=O)c3c(O)c2O)[C@H](O)[C@@H](O)[C@@H]1O [Scutellarin] | -0.14
24 | CC(C)=CCC[C@](C)(O[C@@H]1O[C@H](CO[C@@H]2O[C@@H](CO)[C@H](O)[C@H]2O)[C@@H](O)[C@H](O)[C@H]1O)[C@H]1CC[C@]2(C)[C@@H]1[C@H](O)C[C@@H]1[C@@]3(C)CC[C@H](O[C@@H]4O[C@H](CO)[C@@H](O)[C@H](O)[C@H]4O[C@@H]4O[C@H](CO)[C@@H](O)[C@H](O)[C@H]4O)C(C)(C)[C@@H]3CC[C@]12C [Ginsenoside Rc] | -0.0382
